The record followed here is ChEMBL document CHEMBL4513216, “Probing the Open Global Health Chemical Diversity Library for Multistage-Active Starting Points for Next-Generation Antimalarials” (ACS Infect Dis, 2020).

Each structure is given as a SMILES string. About 8,600 (12%) of roughly 69,000 compounds showed an effect of 50% or more. What follows is part of a selection rich in strong results, with near analogues and random picks from the rest.

The test system of this assay is Plasmodium berghei. Briefly: Screen against P. berghei liver stage (PbLuc), transformed with Luciferase, at 10uM. Format: functional, HepG2. The conditions noted are these: tested at 10 uM.
Consider `NC(=O)COc1ccc(CNCc2ccc(Cl)c(F)c2)cc1`, for which the INHIBITION is recorded as 0.426%.

Regarding `Cn1cc(-c2nnn3c2COC(CNCc2ccncc2)C3)cn1` (centres undefined), the INHIBITION was 39.3%.

In the case of `CNC(=O)c1n[nH]c2c1C(c1cccc3nsnc13)CC(=O)N2` (centres undefined), the INHIBITION is recorded as 46.9%.

Turning to `CS(=O)(=O)NC1CC2(CCN(CC3CC3)CC2)Oc2ccccc21` (centres undefined), the INHIBITION is 19.4%.

In the case of `CN(C)c1ncccc1CNC(=O)NCc1ccc(Cl)s1`, the INHIBITION is reported as -10.1%.

For the compound `O=c1c2sccc2nc2n1CCN(Cc1cc(F)ccc1F)CC2`, the INHIBITION is recorded as 3.91%.

Take `Cn1cc(CN(Cc2ccccc2)CC(O)c2cccs2)cn1` (centres undefined): the INHIBITION was found to be -58.4%.

As to `O=C(NS(=O)(=O)c1ccc(F)cc1)C1CCOc2ccccc21` (centres undefined), the INHIBITION is 48.5%.

`CCN1CC(COC(=O)c2cc(Br)ccc2F)CC1=O` (centres undefined): the INHIBITION is given as 8.4%.

As for `CN(Cc1ccc(C#N)cc1)C(=O)c1ccn(C)c(=O)c1`, the INHIBITION is given as 33.4%.

As for `Cc1cc(-c2ccc(=O)n(C3CCN(S(C)(=O)=O)CC3)n2)c(C)o1`, the INHIBITION was -8.58%.

As for `Cc1ccsc1C(=O)N1CCC2(CC(C(=O)N(C)C(C)C)=NO2)C1` (centres undefined), the INHIBITION came to 56.6%.

In the case of `CC(C)OCCC(=O)NCCc1csc(N2CCCC2)n1`, the INHIBITION stood at 48.3%.

`Cc1noc(CCCC(=O)NC(C)c2ccc(Cl)s2)n1` (centres undefined): the INHIBITION was -2.95%.

With `COc1ccccc1-c1ncc(CN2CCC3(CCN(C)C3)CC2)cn1`, the INHIBITION was 18.4%.

Take `CC(Cn1ccnc1)NC(=O)NCc1ccc2c(c1)OCCO2` (centres undefined): the INHIBITION came to -9.76%.

As to `CNC(=O)C1CN(c2ccnc(C)n2)CCN(C2CCOCC2)C1` (centres undefined), the INHIBITION is 23%.

Turning to `Cc1cc(NC(=O)NCC(C(C)C)N2CCOCC2)n(C)n1` (centres undefined), the INHIBITION is on record as 28.8%.

As for `COCCN1CCC(NCc2c(F)cccc2F)C1` (centres undefined), the INHIBITION was determined as 25.4%.

As for `Nc1nc(CCC(=O)N2CCOC(CC3CCCCC3)C2)cs1` (centres undefined), the INHIBITION worked out at 85.1%.

Regarding `CCS(=O)(=O)N1CCc2ccc(NC(=O)Nc3cccc(F)c3)cc21`, the INHIBITION worked out at 91.4%.

On to `COc1nc2ccn(CCc3scnc3C)c(=O)c2cc1C#N`, for which the INHIBITION is reported as 45.7%.

Turning to `O=C(NCCC(O)c1ccoc1)Nc1cccs1` (centres undefined), the INHIBITION was found to be 13.8%.

For the compound `Cn1cc(NC(=O)c2cccc(-n3cnnn3)c2)cn1`, the INHIBITION was determined as 53.7%.

For `O=C(CN1CCc2c(ncn2C2CC2)C1)NC1CCN(C2CC2)CC1`, the INHIBITION is 39.2%.

As to `NCCN1C(=O)CC[C@H]2CN(Cc3ccc4occc4c3)CC[C@H]21`, the INHIBITION is listed as 30.3%.

Turning to `CCc1ccc(C(=O)N2CCCn3nnc(Cn4cccn4)c3C2)cc1`, the INHIBITION worked out at 52.3%.

As for `CCN(CC)C(=O)[C@@H]1C[C@H](NC(=O)c2ccn(C(C)(C)C)c2)CN1C`, the INHIBITION turned out to be 21.7%.

Take `CC(NCc1cnc(C2CCC2)s1)c1cccc(-n2cccn2)c1` (centres undefined): the INHIBITION is on record as 75.3%.

Turning to `CCC(Nc1nc(C)nc2onc(C)c12)c1nc(C)c(C)s1` (centres undefined), the INHIBITION came out at 70%.

In the case of `Cc1ncoc1C(=O)N1C[C@H]2CCC[C@@]2(COCC2CCOCC2)C1`, the INHIBITION came out at 44.4%.

Consider `c1ccc(OCC2C[C@@H]3[C@@H](C2)OCCN3Cc2ccoc2)nc1` (some centres undefined), for which the INHIBITION was determined as 54.4%.

In the case of `Cc1csc(N2CCN(Cc3ccccn3)CC2C)n1` (centres undefined), the INHIBITION was 2.3%.

Take `COCCOc1cccc(C(=O)N2CCCC(n3ccnc3)C2)c1` (centres undefined): the INHIBITION stood at 33.7%.

In the case of `O=C(c1ccc(-n2ccnc2)cc1)N1CCCC(n2ccnc2)C1` (centres undefined), the INHIBITION is listed as 2.3%.

For the compound `CCC1=N[C@@]2(CC[C@@H]3CN(Cc4ccccc4C)C[C@@H]32)C(=O)N1`, the INHIBITION worked out at 37.8%.

With `Cn1nc2c(cc1=O)CN(c1ncnc3ccsc13)CC2`, the INHIBITION turned out to be 34.6%.

Take `CCN1CCC(=O)N(C)Cc2cc(F)ccc21`: the INHIBITION amounted to 35.8%.

Consider `CC(=O)N1CCC(Cc2cnc(-c3c(C)n[nH]c3C)cn2)CC1`, for which the INHIBITION is 1.5%.

Turning to `N#Cc1cccc(CS(=O)(=O)NCC(O)Cc2ccccc2)c1` (centres undefined), the INHIBITION is 30.8%.

As for `CN(C)C(=O)N1CCC2(CC(=O)N(c3cccc(C#N)c3)C2)C1` (centres undefined), the INHIBITION was 7.65%.

`CCn1ccnc1CN1CCCC(CO)(Cc2cccc(OC)c2)C1` (centres undefined): the INHIBITION was 23.7%.

Take `CC(C)C(=O)N1CCCC2(CCCN2Cc2cccnc2)C1` (centres undefined): the INHIBITION is on record as 10.5%.

Consider `CN(CCn1cccn1)c1cc(C(F)(F)F)nc(-c2cccnc2)n1`, for which the INHIBITION turned out to be 3.67%.

Consider `Cn1cc(CN2CC[C@@H]3[C@@H]2CCN3C(=O)c2cccc(F)c2)cn1`, for which the INHIBITION was found to be 10.1%.

In the case of `COc1cc(C(=O)NS(=O)(=O)c2ccc(C#N)cc2)ccc1C`, the INHIBITION was 15.5%.

Regarding `Cc1cc(-c2ccc(=O)n(C3CCN(C(=O)C4CCC4)CC3)n2)c(C)o1`, the INHIBITION is recorded as -30.9%.

Consider `CC(=O)Nc1nc(C(=O)Nc2ccc(N3CCCCC3)nc2)cs1`, for which the INHIBITION was found to be 78.1%.

Take `COc1c(Cl)cccc1NCc1csc(C)n1`: the INHIBITION is given as -1.37%.

Take `COC[C@]1(O)CCN(Cc2cnc(N3CCOCC3)nc2)CC1(C)C`: the INHIBITION is 32.3%.

Take `CC(C)C(C(=O)N1CCCN(Cc2cscn2)CC1)n1cncn1` (centres undefined): the INHIBITION came to -22.9%.

Consider `Cc1c(Cl)cccc1NCc1nc2n(n1)CCCCC2`, for which the INHIBITION came to 26.7%.

`CCCc1cc(N2CCC(NCCc3ccc(O)cc3)CC2)nc(C)n1`: the INHIBITION is on record as 30.3%.

Turning to `COc1nc2ccn(CCNc3cc(C)ccn3)c(=O)c2cc1C#N`, the INHIBITION was found to be 58.3%.

For the compound `O=C(NC1CC1)c1cc(C(F)(F)F)cc(C(F)(F)F)n1`, the INHIBITION is -14.3%.

Take `CC(=O)N1N=C(Cc2ccccc2)OC1C(=O)NCC(C)C` (centres undefined): the INHIBITION worked out at -21.1%.

Consider `CSc1ccc(CN(C)Cc2noc(C(C)(C)C)n2)cc1`, for which the INHIBITION is reported as 56.9%.

Consider `Cc1cccc(C(=O)N2CCN(S(C)(=O)=O)[C@@H](C)C2)c1C`, for which the INHIBITION is recorded as 40.3%.

As for `COc1cccc(CCC2CCCN(C(=O)C3=NN(C)C(=O)CC3)C2)c1` (centres undefined), the INHIBITION amounted to 3.47%.

For the compound `Cc1ccc(S(=O)(=O)Nc2ccc(N3CCSCC3)c(C(=O)O)c2)s1`, the INHIBITION stood at 43.9%.

Regarding `CC(C)(C)CN(CCC#N)C(=O)c1cccc(CC#N)c1`, the INHIBITION is given as 80%.

For `Cc1nc2ccc(C(=O)N3C[C@@H](O)[C@H](N4CCN(C)CC4)C3)cc2[nH]1`, the INHIBITION is listed as 46%.

Turning to `CCOC(=O)CN(C)C1CCc2ccccc21` (centres undefined), the INHIBITION came out at 34.7%.

On to `Cc1ccccc1OCCN(C)Cc1noc(CC(C)C)n1`, for which the INHIBITION was determined as 33.7%.

For `c1ccc(C2CCCN(c3cncc(-n4cccn4)n3)CC2)cc1` (centres undefined), the INHIBITION was 90.2%.

As for `COC(=O)CN1CC(c2nc(Cc3ccccc3)no2)C1`, the INHIBITION is given as -14.6%.

Regarding `CCCc1n[nH]cc1C(=O)NCC1COc2cc(OC)ccc2C1` (centres undefined), the INHIBITION is reported as -3.83%.

Consider `N#Cc1ccnc(N2CCN(C(=O)NC3CCS(=O)(=O)C3)CC2)c1` (centres undefined), for which the INHIBITION was -19.9%.

Regarding `Cc1ccc(OCC(C)NS(C)(=O)=O)cc1` (centres undefined), the INHIBITION is listed as -1.7%.
